# Screening results as filed in PubChem BioAssay.
# The list is not random: actives were taken first. Their share in the collection is about 1.5%.
# Vc quorum ag = quorum light induction in luxS cqsA deficient V. cholerae | V. cholerae BH1578 lux reporter, luminescence, 6 h | activation, % at 18.7 µM | 350,000 tested, 0.16% active | AID 588436; in the data active = activation mostly above about 9.7%, no sharp cut-off
# PriA SSB inh = K. pneumoniae PriA-SSBct interaction inhibition; AlphaScreen SSBct-PriA binding, biotinylated peptide; inhibition, % at 33 µM; 430,000 tested, 0.6% active; in the data active = inhibition mostly above about 37%, no sharp cut-off; inactive = mostly below about 20%
# CCHF vOTU inh-1 = blocks the CCHF virus ovarian tumor domain protease; inhibition, % at 11.5 µM; CCHFV vOTU protease, Pep-AMC fluorescence; AID 651958; 370,000 tested, 0.55% active
# TcdB GH inh = blocks C. difficile toxin B glycohydrolase activity. P18177. TcdB glycohydrolase enzymatic assay, plate reader. inhibition, % at 9.99 µM. 350,000 tested, 0.24% active. AID 652162; in the data active = inhibition above about 10%
# DUSP3 inh = inhibitors of human VHR1 phosphatase (DUSP3); inhibition, % at 13.3 µM; P51452; recombinant VHR phosphatase, pNPP absorbance; 290,000 tested, 0.52% active; AID 1654; in the data active = inhibition above about 50%
# PrPC TRFRET = cell surface PrPC inhibition, primary TR-FRET screen. TR-FRET read-out. inhibition, % at 13.8 µM. 370,000 tested, 0.43% active; in the data active = inhibition above about 24%
# CCHF vOTU inh-2 = confirmation of CCHF virus vOTU protease inhibitors; shares compounds with CCHF vOTU inh-1; Recombinant CCHFV vOTU, Pep-AMC fluorescence; inhibition, % at 11.5 µM; 1,900 tested, 17% active
# A number is an active result; n = inactive; x = not tested or not shown. Rule as the data show it, unless noted: active = inhibition above about 30%; inactive = the rest.
SMILES,Vc quorum ag,PriA SSB inh,CCHF vOTU inh-1,TcdB GH inh,DUSP3 inh,PrPC TRFRET,CCHF vOTU inh-2
CC1=NNC(=O)C1CCC(=O)N/N=C(/C)c1ccc([N+](=O)[O-])cc1 (centres undefined),n,x,29.9,n,n,n,n
Cc1cccc2nc(-c3ccco3)c(Nc3ccccc3)n12,n,n,n,n,n,n,x
Cc1ccc2cc(N)ccc2n1,n,n,n,n,n,n,x
COC(=O)CCCC1=CC2=C(c3ccccc3)C(=O)C(C)(OC(=O)C3CCCC3)C(=O)C2=CN1C1CCCCC1 (centres undefined),n,n,33,n,n,n,n
CCOC(=O)N1CCN(C2=C(NS(=O)(=O)c3ccc(C)cc3)C(=O)c3ccccc3C2=O)CC1,n,n,81.9,n,n,n,81.0
COc1ccc(OCC(=O)NCCS(=O)(=O)N2CCN(c3ccccn3)CC2)cc1,x,n,x,x,x,x,x
CN1CCc2nc(SCC(=O)Nc3ccc(OC(F)(F)F)cc3)c(C#N)c(-c3cccs3)c2C1,n,n,35,x,n,n,n
CC(=O)N(c1ccccc1C)c1ccccc1C,n,n,34,n,x,n,n
COc1cc(C(c2c(C)[nH]n(-c3ccccc3)c2=O)c2c(C)[nH]n(-c3ccccc3)c2=O)cc(OC)c1OC,n,n,80,n,n,n,n
FC(F)(F)c1ccc(CNCCc2ccc3c(c2)OCO3)cc1,n,n,30,n,n,n,n
CN(CC(=O)Nc1ccccc1Cl)C(=O)COC(=O)c1ccc([N+](=O)[O-])s1,n,n,77.7,n,x,n,39.2
CC(OC(=O)c1cccc(-n2cnnn2)c1)C(=O)Nc1ccc(F)cc1Cl (centres undefined),n,n,33,n,x,n,n
CC(=NNC(=S)Nc1cccc(Cl)c1)c1ccccn1,x,n,30,n,x,n,n
O=C(CSc1nnc(CCc2nc3ccccc3[nH]2)o1)N1CCN(c2ccccc2F)CC1,x,n,x,x,x,x,x
COc1cc(-c2coc3c(C(=O)NCc4ccccc4)cccc23)ccc1O,n,x,40.7,n,x,n,n
O=C1C(=Cc2cn(-c3ccccc3)nc2-c2ccc(OCc3ccccc3)cc2)SC(=S)N1CCS(=O)(=O)O,n,x,30,n,x,n,n
Cc1ccc(S(=O)(=O)/N=C2/NC(=O)/C(=C/c3ccc(Br)o3)S2)cc1,n,x,36,x,n,n,n
CCOc1ccc(CC(=O)N(CCc2cccs2)c2nc3c(SC)cccc3s2)cc1,x,n,x,x,x,x,x
COc1ccc(/C=C2\C(=O)NC(=O)c3ccccc32)cc1OC,n,n,108,n,x,n,103
O=C(O)CCCNc1cc(N2CCN(C(=O)c3ccco3)CC2)c2noc3c2c1C(=O)c1ccccc1-3,n,41,32,n,n,n,81
O=c1ccnc(Sc2ncccc2[N+](=O)[O-])[nH]1,n,n,n,x,n,n,x
CCSC1=N/C(=C\c2ccccc2)C(=O)N1c1ccc(OC)cc1,n,n,30,n,n,n,n
CCOc1ccc2c(c1)C(C)=CC(C)(C)N2C(=O)Nc1ccccc1F,n,n,71.1,n,n,n,n
CCOc1cc(-c2ccc(C)cc2)nc2ccc(C(=O)NCCC3=CCCCC3)cc12,x,n,x,x,x,x,x
O=C(C[C@H]1C[C@@H]2c3cc(NC(=O)c4ccc5c(c4)OCO5)ccc3O[C@@H]2[C@H](CO)O1)NCc1cccc(F)c1,x,x,x,n,x,x,x
SMILES,Vc quorum ag,PriA SSB inh,CCHF vOTU inh-1,TcdB GH inh,DUSP3 inh,PrPC TRFRET,CCHF vOTU inh-2
COc1ccc(-c2nc3cnccn3c2Nc2ccc3c(c2)OCO3)cc1,n,n,n,n,n,n,x
COc1ccc(C(=O)C2CCCN(C(=O)c3cccc(N4CCCC4=O)c3)C2)cc1OC (centres undefined),n,n,34.6,n,n,n,n
CCc1ccc([C@H]2[C@@H]3C(=O)C[C@@H]4C(=O)N(CC)C(=O)[C@@H]4[C@@H]3CN2S(=O)(=O)c2ccc(C)cc2)cc1,x,x,n,n,x,n,x
COc1ccc(/C=N/Nc2cc(N3CCCC3)nc(N3CCCC3)n2)cc1,n,x,n,n,n,n,x
CCCC(=Nc1ccc(N)cc1)C1=C(O)C(C(=O)OC)C(C)(C)CC1=O (centres undefined),n,n,103,x,n,n,n
O=C(CSc1nnc2ccc(-c3ccco3)nn12)c1cccs1,x,n,x,x,x,x,x
COc1ccc(C)cc1-n1ccn(CC(=O)Nc2ccccc2F)c(=O)c1=O,x,n,x,x,x,x,x
Cc1cc(C(=O)N2Cc3cnc(N4CCOCC4)nc3C2)c(C)o1,x,n,x,x,x,x,x
Cc1ccccc1OCC(=O)N1N=C(C(F)(F)F)CC1(O)C(C)(C)C (centres undefined),n,n,33,x,n,n,n
COc1ccc(S[C@@H](CCN2CC[C@H](NC(=O)OCc3ccccc3)CCC2=O)c2ccccc2)cc1,n,n,36.2,n,x,n,n
Cc1cc2cc(CNC(=S)Nc3ccccc3Cl)ccc2n1C,x,n,x,x,x,x,x
OCCCc1cn(Cc2ccccc2)c2ccccc12,n,n,n,n,n,n,x
COc1ccc(/C=C2\SC(=O)N(CCNC(=O)C3=COCCO3)C2=O)cc1,n,n,36,n,x,n,n
O=C1C(=NO)CCc2ccccc21,n,n,69,n,x,n,82
O=C1C(O)=C(O)C(=O)c2ccccc21,n,n,104.6,n,x,n,60.0
O=C(NCCn1ccc(-c2cccs2)n1)c1ccccc1Cl,x,n,x,x,x,x,x
O=C(NCc1cncc(-c2ccsc2)c1)c1ccc2n[nH]nc2c1,x,n,x,x,x,x,x
O=C(Nc1cnn(CC2COc3ccccc3O2)c1)c1cc(=O)[nH]c2ccccc12 (centres undefined),x,n,x,x,x,x,x
COc1ccc(NC(=S)NC(NC(=O)c2cccc(Cl)c2)C(Cl)(Cl)Cl)c([N+](=O)[O-])c1 (centres undefined),n,n,n,x,n,n,x
Cc1nnc(N/N=C/c2ccco2)n1N,n,x,89,n,n,n,n
CCCCn1c(NS(=O)(=O)c2ccccc2)c(S(=O)(=O)c2ccc(C)cc2)c2nc3ccccc3nc21,n,58,108,n,n,n,51
CCOc1ccc(N=Cc2ccc([N+](=O)[O-])cc2)c(O)c1,n,x,35.2,n,x,n,n
CC(=O)c1ccc(NC2=C(N3CCOCC3)C(=O)c3ccccc3C2=O)cc1,n,n,93,x,n,n,67
CCCCCCCCCCCCSCc1ccc(O)c2ncccc12,x,n,x,x,x,x,x
Cc1nnc(N/N=C/c2ccccc2F)n1N,n,x,75,n,n,n,n
SMILES,Vc quorum ag,PriA SSB inh,CCHF vOTU inh-1,TcdB GH inh,DUSP3 inh,PrPC TRFRET,CCHF vOTU inh-2
CN(C)C(=S)Nc1ccc2nc(-c3ccccn3)c(-c3ccccn3)nc2c1,x,n,x,x,x,x,x
O=C1c2ccccc2C(=O)c2c1cccc2N1CCCC1,n,n,75,n,n,n,n
CCOC(=O)c1ccc(NC2=CC(=O)C(=O)c3ccccc32)cc1,n,n,n,x,n,n,x
COC(=O)N/N=C1/C/C(=N\NC(=O)OC)c2ccccc21,n,x,88.8,n,n,n,71.8
O=C(CC(NCc1cccnc1)C(=O)O)Nc1cccnc1 (centres undefined),x,n,x,x,x,x,x
CC(C)(C)OC(=O)NCc1ccc(CNC(=O)c2nc[nH]c2C(=O)NCc2ccc(CNC(=O)OC(C)(C)C)cc2)cc1,n,n,n,n,x,n,x
NC(=S)N/N=C/c1ccc(/C=N/NC(N)=S)cc1,n,x,36,n,n,n,n
CSc1ccc(NC(=O)c2ccc(F)cc2)nn1,x,n,x,x,x,x,x
